The results in this text go back to PubChem BioAssay (EPA / NIEHS).

“And” between values parts separate entries of the source, which are not always exact repeats. Equal values may be shown once. More than one record can exist for a structure, and the calls need not agree. The source made the active and inactive calls. How the source made its calls: active means hit-call score of the fitted dose curve at least 0.9, where 1 is the maximum; inactive means score below 0.9.

The AC50 is the concentration at which the activity in the assay is half-maximal.

Heat shock factor protein 1 (Homo sapiens), sequence (Q00613 whole entry, looked up): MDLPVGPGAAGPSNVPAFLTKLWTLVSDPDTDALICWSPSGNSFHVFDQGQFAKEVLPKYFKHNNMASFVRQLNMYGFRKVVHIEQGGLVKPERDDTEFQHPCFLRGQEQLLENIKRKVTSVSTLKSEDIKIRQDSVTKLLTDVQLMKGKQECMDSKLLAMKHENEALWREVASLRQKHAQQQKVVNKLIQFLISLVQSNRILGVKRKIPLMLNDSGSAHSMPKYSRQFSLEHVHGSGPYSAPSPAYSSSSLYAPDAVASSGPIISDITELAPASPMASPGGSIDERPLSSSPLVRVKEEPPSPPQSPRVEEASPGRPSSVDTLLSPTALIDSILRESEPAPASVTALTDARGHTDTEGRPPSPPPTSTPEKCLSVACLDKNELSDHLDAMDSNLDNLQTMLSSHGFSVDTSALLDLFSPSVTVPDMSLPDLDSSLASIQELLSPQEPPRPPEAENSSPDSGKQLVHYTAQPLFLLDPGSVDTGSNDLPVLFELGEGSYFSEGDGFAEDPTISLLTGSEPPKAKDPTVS

This assay concerns the target Heat shock factor protein 1 (Homo sapiens) (UniProt Q00613). The assay can be described thus: ATG_HSE_CIS: Attagene CIS-FACTORIAL HepG2 Assay for human Heat Shock Transcription Factor 1 (HSE) (AID 2282953). The conditions noted are these: HepG2 HSE cis-reporter, Attagene RNA transcription; actives raise or lower the signal. As to the method:
ATG_CIS is a cell-based, multiplexed-readout assay that uses HepG2, a human liver cell line, with measurements taken at 24 hours after chemical dosing in a 24-well plate.ATG_HSE_CIS is one of 52 assay component(s) measured or calculated from the ATG_CIS assay. It is designed to make measurements of mRNA induction, a form of inducible reporter, as detected with fluorescence intensity signals by Reverse transcription polymerase chain reaction (RT-PCR) and Capillary electrophoresis technology.Data from the assay component ATG_HSE_CIS was analyzed into 1 assay endpoint. This assay endpoint, ATG_HSE_CIS, was analyzed with bidirectional fitting relative to DMSO as the negative control and baseline of activity. Using a type of inducible reporter, measures of mRNA for gain or loss-of-signal activity can be used to understand the reporter gene at the transcription factor-level as they relate to the gene HSF1. Furthermore, this assay endpoint can be referred to as a primary readout, because this assay has produced multiple assay endpoints where this one serves a reporter gene function. To generalize the intended target to other relatable targets, this assay endpoint is annotated to the dna binding intended target family, where the subfamily is heat shock protein.
Human liver HepG2 cells are transiently transfected with multiple reporter transcription units (MRTUs) in 6-well plates using FuGene 6 reagent (Roche; 3 ml FuGene/1 mg DNA). The MRTU constructs are regulated by a cis-regulating element (promoter). […] A major difference between the CIS and TRANS system is that in CIS activities of endogenous TFs are measured, whereas the TRANS assay evaluates changes in activities of exogenous, chimeric NR-Gal4 proteins. […] At the end of 24 hour incubation, total RNA was isolated using TriZol reagent (Invitrogen). The isolated RNA is then reverse-transcribed using oligo(dT) primer and Mo-MLV reverse transcriptase (Invitrogen) with DNAse I (Ambion) treatment for 30 min. The one-tenth of the produced cDNA was amplified by PCR using Taq DNA polymerase (Invitrogen) and two reporter sequence-specific primers. The PCR products were fluorescently labeled by primer extension with 6-arboxyfluorescein (6-FAM) 5'-labeled reporter sequence-specific primer (2 min at 95 C, 20 s at 68 C and 10 min at 72 C) and these products were digested with 5U of HpaI (New England Biolabs) for 2h at 37 C. The fragments were purified using Qiaquick PCR columns (Qiagen), analyzed on an ABI 3130xL genetic analyzer (Applied Biosystems) with peak positions identified by using a set of X-rhodamine (ROX)-labeled MapMarker1000 molecular weight standards (BioVentures). The raw capillary electrophoresis data was processed using Attagraph software (Attagene).
As for `COc1nc(C)nc(NC(=O)NS(=O)(=O)c2ccccc2OCCCl)n1`, the compound was classed as inactive.

As for `CC(C)CCCCCCc1ccc(O)cc1`, the AC50 is 15.3 µM (active) and 19.9 µM (active) and 17 µM (active); the compound was classed as inactive.

As for `C[C@]12C[C@H](O)[C@H]3[C@@H](CCC4=CC(=O)CC[C@@]43C)[C@@H]1CC[C@@H]2C(=O)CO`, the result was inactive.

For `CCC(O)=C1C(=O)CC(C(=O)O)CC1=O` (stereo not given), the outcome was inactive.

For the compound `CCCCCOC(=O)COc1cc(N2C(=O)C3=C(CCCC3)C2=O)c(F)cc1Cl`, the AC50 was 87.6 µM (active).

Consider `C=CCOC(Cn1ccnc1)c1ccc(Cl)cc1Cl` (stereo not given), for which the AC50 was 84.4 µM (active).

Turning to `CCCN(CCC)C(=O)SCC`, the result was inactive.

As for `CCCN(CCC)c1c([N+](=O)[O-])cc(C(F)(F)F)c(N)c1[N+](=O)[O-]`, the AC50 was 81 µM (active).

Regarding `CCSC(=O)N(CC(C)C)CC(C)C`, the compound was called inactive.

For `CCNc1nc(N)nc(Cl)n1`, the outcome was inactive.

For the compound `c1ccc2[nH]c(-c3cscn3)nc2c1`, the result was inactive.

Turning to `CCOC(=O)NCCOc1ccc(Oc2ccccc2)cc1`, the AC50 is 78.1 µM (active).

With `N[C@@H](Cc1cc(I)c(Oc2ccc(O)c(I)c2)c(I)c1)C(=O)O`, the outcome was inactive; the AC50 is 107 µM (active) and 160 µM (active).

With `CSC(=O)c1cccc2nnsc12`, the outcome was inactive.

For `CCCCC(CC)COC(=O)c1ccccc1C(=O)O` (stereo not given), the compound was called inactive.

As for `CC1(C)C(C=C(Cl)Cl)C1C(=O)OCc1cccc(Oc2ccccc2)c1` (stereo not given), the compound was called inactive.

For `CCOC(=O)C(C)Oc1ccc(Oc2nc3ccc(Cl)cc3o2)cc1` (stereo not given), the call was inactive.

`CCOC(=O)c1ccc(O)cc1`: the call was inactive.

For `N#CSCSc1nc2ccccc2s1`, the compound was classed as inactive and the AC50 is 18.1 µM (active).

Consider `CCOC(=O)COc1cc(-n2ncc(C(F)(F)F)c(C)c2=O)c(F)cc1Cl`, for which the compound was called inactive.

For `S=C(S)NCCNC(=S)S.[Mn+2].[S-]C([S-])=NCCN=C([S-])[S-].[Zn+2]`, the call was inactive.

As for `CCCCC(CC)CN1C(=O)C2C3C=CC(C3)C2C1=O` (stereo not given), the call was inactive.

`CC(=O)S[C@@H]1CC2=CC(=O)CC[C@]2(C)[C@H]2CC[C@@]3(C)[C@@H](CC[C@@]34CCC(=O)O4)[C@H]12`: the outcome was inactive and the AC50 is 171 µM (active).

As for `CCCCOC(=O)[C@@H](C)Oc1ccc(Oc2ccc(C(F)(F)F)cn2)cc1`, the call was inactive.

Turning to `CC(C)(C)[C@@H](O)[C@@H](Cc1ccc(Cl)cc1)n1cncn1`, the compound was classed as inactive.

Take `COC(=O)c1ccc(I)cc1S(=O)(=O)NC(=O)Nc1nc(C)nc(OC)n1`: the compound was classed as inactive.

Take `CC(C)(c1ccc(O)cc1)c1ccc(O)cc1`: the outcome was inactive and the half-maximal activity concentration (AC50) is 153 µM (active) [middle of 6 runs].

For the compound `CCCCOC(=O)C(C)Oc1ccc(Oc2ccc(C(F)(F)F)cn2)cc1` (stereo not given), the call was inactive.

With `CCCCOCCOCCOCc1cc2c(cc1CCC)OCO2`, the compound was called inactive.

`S=C([S-])NCCNC(=S)[S-].[Mn+2]`: the compound was classed as inactive.

For the compound `COCCO`, the call was inactive.

Consider `CCCCCCC(C)OC(=O)COc1nc(F)c(Cl)c(N)c1Cl` (stereo not given), for which the compound was classed as inactive.

For `COC(=O)c1c(Cl)nn(C)c1S(=O)(=O)NC(=O)Nc1nc(OC)cc(OC)n1`, the result was inactive.

Regarding `Oc1ccc(C(c2ccc(O)cc2)C(Cl)(Cl)Cl)cc1`, the compound was classed as inactive.

On to `OB(O)O`, for which the outcome was inactive.
